Reference: PubChem BioAssay (NCATS)
“And” between values parts separate entries of the source, which are not always exact repeats. Equal values may be shown once. Unmarked numbers belong to inactive results. Records with an inconclusive call do not appear. Entries that show only a call come without a potency. The source made the active and inactive calls. Unless noted, calls come from the whole dose curve; as a rule, active = well fitted curve in the direction sought with a large enough effect; inconclusive = small, poorly fitted or top-dose-only effect, or another doubt; inactive = no such curve, though single readings can be large; an effect the other way counts as inactive or inconclusive.

Key:
[1] = test system: JEG-3; assay: Primary qHTS to identify gynecologic anti-cancer compounds using libraries of approved drugs and bioactive compounds (AID 1345084); details: Gynecologic cancer cell panel viability, ATPlite luminescence, 48 h; series mostly up to 57.5 µM; note: nearly all actives have a fitted effect of over 55% in size
Outline: (§1)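 Luminescence from the ATPlite ATP-monitoring reagent indicates viable cell number; lower signal means cytotoxicity. Cells received compound 16 h after seeding and were exposed for 48 h across five concentrations.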

[2] = test system: OV90; assay: as above; details: Gynecologic cancer cell panel viability, ATPlite luminescence, 48 h; series mostly up to 57.5 µM
Outline: as §1

[3] = test system: PA-1; assay: as above; details: Gynecologic cancer cell panel viability, ATPlite luminescence, 48 h; series mostly up to 57.5 µM
Outline: as §1

[4] = test system: SKOV3; assay: as above; details: Gynecologic cancer cell panel viability, ATPlite luminescence, 48 h; series mostly up to 57.5 µM
Outline: as §1

[5] = test system: Tov-21-G; assay: as above; details: Gynecologic cancer cell panel viability, ATPlite luminescence, 48 h; series mostly up to 57.5 µM
Outline: as §1

[6] = test system: Tov112D; assay: as above; details: Gynecologic cancer cell panel viability, ATPlite luminescence, 48 h; series mostly up to 57.5 µM
Outline: as §1

[7] = Drug repurposing screens with cells derived from glioblastoma tumor samples (AID 1345199); details: GBM patient neurospheres viability, ATP luminescence, 48 h; note: nearly all actives have a fitted effect of over 40% in size; note: potency is the fitted concentration of half-maximal effect
Outline: (§2)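 Primary testing used CD133+ neurospheres from four GBM patients, seven concentrations, 48 h exposure and ATP-based viability; confirmation added three slower-growing patient lines.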

[8] = test system: astro; assay: as above; details: viability, ATP luminescence, 48 h; series mostly up to 45.9 µM
Outline: as §2

[9] = biological target: Nuclear receptor subfamily 1 group I member 2 (Rattus norvegicus) (UniProt Q9R1A7); assay: qHTS assay for small molecule activators of the rat pregnane X receptor (rPXR) signaling pathway (AID 651751; call rule not given here); details: rPXR reporter cells, luciferase (One-Glo), 24 h
Nuclear receptor subfamily 1 group I member 2 (Rattus norvegicus), sequence (Q9R1A7 whole entry, looked up): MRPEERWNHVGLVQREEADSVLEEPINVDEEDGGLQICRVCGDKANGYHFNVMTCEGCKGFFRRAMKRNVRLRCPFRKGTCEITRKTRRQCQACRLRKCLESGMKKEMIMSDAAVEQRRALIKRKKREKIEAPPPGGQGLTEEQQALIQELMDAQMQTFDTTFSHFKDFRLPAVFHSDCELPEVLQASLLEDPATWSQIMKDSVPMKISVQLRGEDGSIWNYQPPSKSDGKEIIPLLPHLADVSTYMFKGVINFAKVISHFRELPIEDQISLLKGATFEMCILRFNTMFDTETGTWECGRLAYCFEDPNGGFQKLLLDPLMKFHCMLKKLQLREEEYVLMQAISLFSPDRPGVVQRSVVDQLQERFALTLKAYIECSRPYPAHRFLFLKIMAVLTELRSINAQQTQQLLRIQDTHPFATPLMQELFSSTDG

[10] = qHTS assay to identify inhibitors of the type 1 interferon - major histocompatibility complex class I in skeletal muscle: Counter screen cell viability and HiBit confirmation (AID 1347412); details: iHSKM muscle cells + IFN-b, HiBiT or CellTiter-Glo, 24 h; Viability, at 45.9 µM (top of the series); note: nearly all actives have a fitted effect of over 60% in size
Outline: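 Luminescence read-out: Nano-Glo HiBiT lytic signal from C-terminally HiBiT-tagged HLA-B in CRISPR-edited human myoblasts, plus CellTiter Glo ATP as viability counter screen. IFN-beta 4.0 ng/ml; 24 hrs treatment at 37 C, 5% CO2.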

[11] = at 45.9 µM (top of the series), tumour line B
[12] = at 45.9 µM (top of the series), tumour line D
[13] = at 46.1 µM (top of the series), tumour line C
[14] = at 46 µM (top of the series), tumour line A
[15] = at 20 µM (top of the series), tumour line C
[16] = at 21.2 µM (top of the series), tumour line B
[17] = at 21.2 µM (top of the series), tumour line D
[18] = at 21.3 µM (top of the series), tumour line A

| Compound | outcome [1] | Potency [2] | outcome [3] | outcome [4] | outcome [5] | outcome [6] | activity, negative = cell killing [7, 11] | activity, negative = cell killing [7, 12] | activity, negative = cell killing [7, 13] | Potency ([7]; tumour line A) | outcome [8] | activity, negative = cell killing [7, 14] | max response [9] | activity, negative = cell killing [7, 15] | activity, negative = cell killing [7, 16] | activity, negative = cell killing [7, 17] | activity, negative = cell killing [7, 18] | Potency ([7]; tumour line B) | Potency ([7]; tumour line C) | outcome [10] |
| --- | --- | --- | --- | --- | --- | --- | --- | --- | --- | --- | --- | --- | --- | --- | --- | --- | --- | --- | --- | --- |
| CCN(CC)CC1CCCCN1CC(=O)N1c2ccccc2C(=O)Nc2cccnc21 (stereo not given) | inactive | inactive | inactive | inactive | inactive | inactive | -15.7% | -5.02% | -18.7% | 20 µM (active) | inactive | – | – | – | – | – | – | – | – | – |
| CC(C)=CCC/C(C)=C/CO | inactive | inactive | inactive | inactive | inactive | inactive | -6.27% | 1.11% | 8.23% | – | inactive | -25.2% | 1.1% | – | – | – | – | – | – | – |
| CC(N)CCCC(C)(C)O (stereo not given) | inactive | inactive | inactive | inactive | inactive | inactive | -8.17% | -3.88% | -13.9% | – | inactive | -24.8% | – | – | – | – | – | – | – | – |
| CCOC(=O)c1cccnc1 | inactive | inactive | inactive | inactive | inactive | inactive | -7.07% | -8.05% | 22.3% | – | inactive | -24.1% | – | – | – | – | – | – | – | – |
| NNC(=O)CP(=O)(c1ccccc1)c1ccccc1 | inactive | inactive | inactive | inactive | inactive | inactive | -1.23% | -15% | -12.7% | – | inactive | -19.4% | – | – | – | – | – | – | – | – |
| NS(=O)(=O)c1ccc(C(=O)O)cc1 | inactive | inactive | inactive | inactive | inactive | inactive | -5.24% | 4.61% | -15.2% | – | inactive | -19% | – | – | – | – | – | – | – | – |
| O=C1C(c2[nH]c3ccccc3c2O)=Nc2ccccc21 | inactive | inactive | inactive | inactive | inactive | inactive | -10% | -9.74% | -13.3% | – | inactive | -34.1% | 2.85% | – | – | – | – | – | – | – |
| CCCCCC(N)=O | inactive | inactive | inactive | inactive | inactive | inactive | -6.65% | -23.8% | -14.8% | – | inactive | -18.7% | 8.83% | – | – | – | – | – | – | – |
| CC(=O)N(CC(O)CO)c1c(I)c(C(=O)NCC(O)CO)c(I)c(C(=O)NCC(O)CO)c1I (stereo not given) | inactive | inactive | inactive | inactive | inactive | inactive | -2.73% | -8.17% | -23.8% | – | inactive | -31.6% | – | – | – | – | – | – | – | – |
| CC(=O)OCC(COC(C)=O)OC(C)=O | inactive | inactive | inactive | inactive | inactive | inactive | 7.15% | 15.4% | 1.43% | – | inactive | -13.4% | -2.17% and 2.63% | – | – | – | – | – | – | – |
| CN1C(=O)CC(c2ccccc2)C1=O (stereo not given) | inactive | inactive | inactive | inactive | inactive | inactive | 3.75% | 1.43% | -11.6% | – | inactive | 1.73% | – | – | – | – | – | – | – | – |
| CCOc1ccc(C(=O)OCCN(CC)CC)cc1 | inactive | inactive | inactive | inactive | inactive | inactive | -7.64% | -13.5% | -17.9% | – | inactive | -29% | – | – | – | – | – | – | – | – |
| NC(N)=NS(=O)(=O)c1ccc(N)cc1 | inactive | inactive | inactive | inactive | inactive | inactive | – | – | – | – | inactive | – | – | 3.63% | -6.02% | 9.81% | 6.37% | – | – | – |
| Cc1ccc(C(C)C)c(O)c1 | inactive | inactive | inactive | inactive | inactive | inactive | -5.11% | -0.376% | 0.583% | – | inactive | -10.8% | -0.755% | – | – | – | – | – | – | – |
| CC(=O)Nc1ccc(C(=O)O)cc1 | inactive | inactive | inactive | inactive | inactive | inactive | -15.7% | 14.1% | -22.1% | – | inactive | -33.2% | 0.613% | – | – | – | – | – | – | – |
| CCCCOC(=O)c1ccc(N)cc1 | inactive | inactive | inactive | inactive | inactive | inactive | – | -24.9% | – | 11.2 µM (active) | inactive | – | 15.7% | – | – | – | – | 12.6 µM (active) | 16.4 µM (active) | inactive |
| O=c1[nH]cnc2nc[nH]c12 | inactive | inactive | inactive | inactive | inactive | inactive | -0.606% | 15.6% | -12.9% | – | inactive | -28.5% | – | – | – | – | – | – | – | – |
| CCCNC(C)(C)COC(=O)c1ccccc1 | inactive | inactive | inactive | inactive | inactive | inactive | -3.47% | 11.4% | 1.22% | – | inactive | -6.31% | – | – | – | – | – | – | – | – |
| NC(=O)NC1NC(=O)NC1=O (stereo not given) | inactive | inactive | inactive | inactive | inactive | inactive | – | – | – | – | inactive | – | – | 1.99% | 4.84% | -17.3% | -7.96% | – | – | – |
| Cn1c(=O)c2c(ncn2CCO)n(C)c1=O | inactive | inactive | inactive | inactive | inactive | inactive | -5.04% | -0.441% | -21.7% | – | inactive | -29% | – | – | – | – | – | – | – | – |
| NC(=O)c1ccc([N+](=O)[O-])cc1Cl | inactive | inactive | inactive | inactive | inactive | inactive | -9.49% | -5.61% | -36.6% | – | inactive | – | – | – | – | – | – | – | – | – |
| O=C(O)CCCc1ccccc1 | inactive | inactive | inactive | inactive | inactive | inactive | -2.94% | -2.78% | -9.45% | – | inactive | – | – | – | – | – | – | – | – | – |
| Cc1onc(-c2ccccc2)c1-c1ccc(S(N)(=O)=O)cc1 | inactive | inactive | inactive | inactive | inactive | inactive | -8.7% | -24.2% | -2.89% | – | inactive | – | – | – | – | – | – | – | – | – |
| C[C@@H](N)C(=O)O | inactive | inactive | inactive | inactive | inactive | inactive | -7.83% | -21.5% | 15% | – | inactive | – | – | – | – | – | – | – | – | – |
| OC[C@@H](O)[C@@H](O)[C@H](O)[C@H](O)CO | inactive | inactive | inactive | inactive | inactive | inactive | -7.17% | -4.25% | -0.87% | – | inactive | -11.8% | -1.36% | – | – | – | – | – | – | – |
| O=C1c2ccccc2S(=O)(=O)N1CCCCN1CCN(c2ncccn2)CC1 | inactive | inactive | inactive | inactive | inactive | inactive | 1.94% | -19.1% | -25.2% | – | inactive | – | – | – | – | – | – | – | – | – |
